The supplement of paper PMC6555819

Key:
Test in all cases: PBM binding z-score (relative to random genomic background probes); higher = stronger binding; sequences stand for … in GC…GCGATTGACAGCGTAGAATGAAGG
[1] = tested on: FXR:RXRa (NR concentration 270 nM, RXRa partner concentration 90 nM)
Method in brief: (§1)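 Scanned fluorescence from custom Agilent 4×180K protein-binding microarrays was regression-normalized. Binding z-scores use random background probes as reference. Ligand-free nuclear receptor dimers were incubated on the arrays for 1 h and detected with antibodies against each partner (one per run).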

[2] = tested on: LXRa:RXRa (NR concentration 270 nM, RXRa partner concentration 90 nM)
Method in brief: as §1

[3] = tested on: LXRa homodimer (NR concentration 270 nM)
Method in brief: as §1

[4] = tested on: LXRb:RXRa (NR concentration 270 nM, RXRa partner concentration 90 nM)
Method in brief: as §1

[5] = tested on: LXRb homodimer (NR concentration 270 nM)
Method in brief: as §1

[6] = tested on: PPARa:RXRa (NR concentration 270 nM, RXRa partner concentration 90 nM)
Method in brief: as §1

[7] = tested on: PPARg:RXRa (NR concentration 180 nM, RXRa partner concentration 90 nM)
Method in brief: as §1

[8] = tested on: PPARg:RXRa 270nM:90nM, anti-RXR (NR concentration 270 nM, RXRa partner concentration 90 nM)
Method in brief: as §1

[9] = tested on: PPARg:RXRa 30nM:10nM, anti-RXR (NR concentration 30 nM, RXRa partner concentration 10 nM)
Method in brief: as §1

[10] = tested on: PPARg:RXRa 90nM:30nM, anti-RXR (NR concentration 90 nM, RXRa partner concentration 30 nM)
Method in brief: as §1

[11] = tested on: PPARg:RXRa DBDmut IVT, anti-RXR (DBD mutation: RXRa K156A/R161A, NR concentration 270 nM, RXRa partner concentration 90 nM)
Method in brief: as §1

[12] = tested on: PPARg:RXRa IVT, anti-PPARg (NR concentration 270 nM, RXRa partner concentration 90 nM)
Method in brief: as §1

[13] = tested on: PPARg DBDmut:RXRa IVT, anti-PPARg (DBD mutation: PPARg1 K132A/R137A, NR concentration 270 nM, RXRa partner concentration 90 nM)
Method in brief: as §1

[14] = tested on: PPARg DBDmut IVT, anti-PPARg (DBD mutation: PPARg1 K132A/R137A, NR concentration 270 nM)
Method in brief: as §1

[15] = tested on: PPARg homodimer (NR concentration 180 nM)
Method in brief: as §1

[16] = tested on: PXR:RXRa (NR concentration 270 nM, RXRa partner concentration 90 nM)
Method in brief: as §1

[17] = tested on: PXR homodimer (NR concentration 270 nM)
Method in brief: as §1

[18] = tested on: RARa:RXR (NR concentration 270 nM, RXRa partner concentration 90 nM)
Method in brief: as §1

[19] = tested on: RARa homodimer (NR concentration 270 nM)
Method in brief: as §1

[20] = tested on: RARb:RXRa (NR concentration 270 nM, RXRa partner concentration 90 nM)
Method in brief: as §1

Sequence	PBM binding z-score [1]	PBM binding z-score [2]	PBM binding z-score [3]	PBM binding z-score [4]	PBM binding z-score [5]	PBM binding z-score [6]	PBM binding z-score [7]	PBM binding z-score [8]	PBM binding z-score [9]	PBM binding z-score [10]	PBM binding z-score [11]	PBM binding z-score [12]	PBM binding z-score [13]	PBM binding z-score [14]	PBM binding z-score [15]	PBM binding z-score [16]	PBM binding z-score [17]	PBM binding z-score [18]	PBM binding z-score [19]	PBM binding z-score [20]
TCTATTAGTTGAATAGGGCAACCGAAACAGCGGA	0.393	0.654	-0.213	0.664	0.0451	1.16	0.438	1.92	3.61	2.81	2.01	1.19	0.574	0.929	0.658	0.411	0.0472	0.67	0.29	1.13
CAAACTTGGTCAAAGGTCAAAGTCGAGCCAACCA	6.18	6.18	4.48	5.67	2.36	6.84	11.5	10	10.4	11.2	3.33	6.48	1.57	0.873	4.08	6.01	1.58	7.69	1.5	5.11
ATCTCTAGGTAAGACTCAGTTCAGTAAAGAACGC	0.34	0.725	0.918	0.419	0.923	0.152	0.102	0.669	0.474	0.414	1.94	1.31	0.584	0.972	0.82	1.24	1.74	0.263	1.3	0.396
ATCTCAAGGTAAAGATAGTTCAGTGAATGCAAAT	0.707	5.22	0.562	1.38	0.331	0.546	0.372	0.508	0.448	0.296	0.21	0.461	0.586	1.27	0.584	2	1.05	0.797	0.976	1.16
CGTCGAAGGTCAGAGAGGTCAGTGAATGCCGAGT	6.25	5.11	3.28	4.34	0.365	4.79	3.57	4.39	1.28	3.06	2.6	3.03	-0.434	-0.601	6.33	6.06	11.6	5.68	3.9	5.05
TTACCAAGGTTAGCTGAGGTCGTTGATCCAACTC	2.11	4.83	0.313	2.51	-0.743	2.24	-0.0441	0.6	0.0802	0.486	0.191	0.594	-0.413	-0.849	0.103	5.71	1.46	2.83	-0.023	2.1
CTACCAAGGTGAACAAGGTCGTTGGTTACTATTC	1.39	1.4	0.281	1.71	-0.365	2.45	0.875	1.37	-0.194	0.758	1.96	2.45	0.303	-0.188	0.751	2.75	2.32	2.28	0.473	2.14
ATCGAAAGGTCGACGAGGTGAGTAGACACCGTTT	4.89	3.41	-0.158	2.75	0.205	4.45	3.11	3.63	1.22	2.45	0.417	2.09	0.633	0.273	1.49	2.93	0.455	3.91	0.813	3.89
CGTCGAAGTTCAACTAAGGTAACGTAAAGCACGC	4.31	3.83	1.23	2.36	0.375	3.15	1.3	1.98	0.415	1.23	-0.101	0.723	0.00916	0.194	1.47	4.23	2.7	3.02	0.757	3.74
GTACCAAGGTGAACAGGTCGTTGATGAGTAGGCG	0.658	0.647	-0.308	0.422	-0.997	2.34	1.64	1.88	0.3	1.02	1.79	3	-0.0563	-0.667	0.811	0.437	-0.13	1.38	-0.00415	2.09
CCTAGGAGGCCAGGGTCACTCAAGCATTTCGCTT	1.76	1.21	-0.383	1.7	-1.15	3	0.95	1.71	-0.259	0.653	0.19	1.11	-0.773	-1.85	1.09	2.28	-0.346	2.55	-0.732	2.67
TTACCAAGGTGAAGGTCGTCGATCCCTCTGTAGA	1.32	1.01	-0.48	1.09	-0.788	2.6	3.62	4.16	2.47	4.28	1.94	3.33	0.0568	0.108	0.887	1.24	-0.288	1.64	-0.604	2.36
ACTATTAATTGACTTAGGGCAACCGATACGACGC	0.0871	0.356	1.02	0.353	1.25	0.0941	1.05	0.505	0.559	0.814	0.595	0.509	0.998	1.47	1.74	0.334	1.65	0.245	2.46	0.883
CGAACTAGGTCAGAACAGGACAGCGAAGGATGAT	1.13	0.841	-0.226	0.393	-0.43	3.3	5.21	4.4	1.79	3.38	6.88	7.17	2.58	2.2	1.18	0.861	-0.18	1.86	0.0245	2.88
TCTTGTAGGTCAGCAGGTTAAGAAAGCTGGCCAA	3.31	2.55	0.186	2.16	0.418	4.35	6.77	5.91	4.19	5.71	6.85	7.39	2.94	2.48	2.31	1.95	-0.0454	2.84	0.787	3.91
